Screens from PubChem.
ROMK mod – human ROMK K+ channel modulation, primary screen | AID 1918 | Tet-inducible ROMK, thallium flux fluorescence; actives lie on both sides | P48048 | actives 2% (n = 130,000) | B-score at 10 µM;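 active = signal ratio slope over the read window, or its plate-corrected B-score, at least 3 SD from the plate mean, either direction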;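 note: B-score of the F/F0 ratio slope over 7 to 12 s after thallium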
Target sequence (P48048 whole entry, looked up): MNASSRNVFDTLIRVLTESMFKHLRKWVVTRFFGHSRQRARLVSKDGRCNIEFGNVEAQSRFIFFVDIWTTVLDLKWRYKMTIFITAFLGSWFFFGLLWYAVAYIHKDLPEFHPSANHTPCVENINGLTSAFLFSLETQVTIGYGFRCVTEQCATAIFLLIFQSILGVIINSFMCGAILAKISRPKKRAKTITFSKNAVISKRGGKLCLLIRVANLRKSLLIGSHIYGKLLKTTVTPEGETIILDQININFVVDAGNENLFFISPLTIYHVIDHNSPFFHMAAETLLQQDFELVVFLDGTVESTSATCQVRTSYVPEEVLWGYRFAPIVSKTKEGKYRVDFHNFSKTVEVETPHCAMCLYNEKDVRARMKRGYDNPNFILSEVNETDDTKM
HSV augment – HSV replication enhancement. maximum fold increase. HSV replication augmentation in cells, fold increase. actives 0.005% (n = 220,000). AID 1956; in the data active = maximum fold increase above about 1.5; inconclusive = no clear call, values can overlap the other calls; tested in PC3 cells
Insulin prom up – MIN6 insulin promoter up-regulation | actives 0.3% (n = 190,000) | z-score at 5 µM | MIN6 insulin promoter-GFP reporter, high-content imaging; active compounds read high;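 active = z-score above 3 at 5 µM with at least 500 cells counted in the well; inconclusive = wells under 500 cells, flagged as cytotoxic or low count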
Tb hexokinase – T. brucei hexokinase 1 inhibition; AID 1430; recombinant TbHK1, G6PDH-coupled NADH A340; actives 0.11% (n = 220,000); inhibition, % at 10 µM;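 active = inhibition of 50% or more in the single-dose primary screen; inactive = inhibition below 50%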
Insulin prom inh – TRM-6 insulin promoter activity inhibition | TRM-6 cells (human fetal islet line), insulin promoter-eGFP reporter, imaging; reporter expression induced with tamoxifen | inhibition, % at 2 µM | actives 0.9% (n = 130,000) | AID 1273;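 active = inhibition above the mean plus 3 SD, with well images judged a real hit on visual review, cut at about 60% in these data, passing the limit was not always enough; inconclusive = inhibition over the cutoff but images rejected on review; inactive = inhibition not above the cutoff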
G6PDH ctr – Leuconostoc glucose-6-phosphate dehydrogenase inhibition, counter-screen; inhibition, % at 10 µM; AID 2516; purified G6PDH, NADH absorbance, 1 h; shares compounds with Tb hexokinase; actives 7% (n = 210);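 active = at least 50% inhibition in the glucose-6-phosphate dehydrogenase coupled counterscreen; inconclusive = no clear call, values can overlap the other calls; inactive = inhibition below 50%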
TbHK1 confirm – T. brucei hexokinase 1 inhibition, rescreen | actives 10% (n = 210) | recombinant TbHK1, G6PDH-coupled NADH A340 absorbance | shares compounds with Tb hexokinase | inhibition, % at 10 µM;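 active = inhibition of at least 50% in both of the two screening runs; inconclusive = at least 50% in one run, below 50% in the other; inactive = inhibition below 50% in both runs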;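 note: 0% and 100% set by the maximum and minimum signal control wells on each plate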
ROMK retest – retested hit modulating human ROMK potassium channel | actives 54% (n = 3,000) | normalized thallium flux (F/F0 slope) at 10 µM | shares compounds with ROMK mod | ROMK thallium flux, fluorescence ratio; active compounds read low;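 active = Flux at 10 µM at least 3 SD below or above vehicle control mean in one or both replicates; inconclusive = no clear call, values can overlap the other calls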
* marks the source's active call; other numbers are inactive results; i = inactive; ? = inconclusive; . = no result given; ! = a repeat was not active. Only a selection was taken, and hits are over-represented in it overall.

SMILES	ROMK mod	HSV augment	Insulin prom up	Tb hexokinase	Insulin prom inh	G6PDH ctr	TbHK1 confirm	ROMK retest
CCN(CC)S(=O)(=O)c1ccc(C(=O)NC2=C(C(=O)OC)SCC2)cc1	.	i	-1.23	55.2*	0.0	-82.2	-33.8	.
O=c1c2ccccc2sn1-c1nccs1	-3.71*	i	0.02	71.8*	38.9	-12.4	74.0*	0.0709
CCCCCC(=O)NC(=S)Nc1ccc2oc(=O)ccc2c1	-0.587	i	0.5	1.4	.	.	.	.
O=C(CSc1nnc(-c2ccccc2)n1Cc1ccco1)NCc1ccc2c(c1)OCO2	0.00407	i	?	-4.7	-40.6	.	.	.
O=C1NC(=O)/C(=C\c2ccc(OCc3cccc([N+](=O)[O-])c3)cc2)N1	-0.0389	i	0.51	-6.3	0.0	.	.	.
CCN(CCCNC(=O)CC(C(=O)N1CCc2ccccc21)n1ccnc1)c1ccccc1 (stereo not given)	.	i	-0.4	55.5*	-100.0	-27.8	-7.4	.
C=CCNC(=O)c1onc(CSc2ccc(F)cc2)c1C(=O)NCCOC	0.17	i	-1.07	-2.1	.	.	.	.
NC(=O)c1cccc(S(=O)(=O)N2CCCCC2)c1	0.382	i	-0.47	-3.1	-25.0	.	.	.
COc1cc(C2CC(=O)c3cnc(N)nc3C2)cc(OC)c1OC (stereo not given)	3.94*	i	.	3.6	41.7	.	.	0.0722
O=C(Cc1cccs1)NNC(=O)c1ccc(F)cc1	0.0541	i	0.11	3.7	-16.7	.	.	.
C=CCn1c(=S)[nH]c2sccc2c1=O	-0.493	i	0.14	-12.8	0.0	.	.	.
CCOC(=O)N1CCN(S(=O)(=O)c2ccc3c(c2)SCC(=O)N3)CC1	-4.29*	.	-1.56	5.6	.	.	.	0.0611*
CCOC(=O)C1CCCN(CC(=O)Nc2cccc(C(C)=O)c2)C1 (stereo not given)	0.392	i	0.55	2.5	.	.	.	.
Cc1cccc(C)c1NC(=O)CSc1nnc(-c2ccoc2C)n1C	.	i	0.16	66.7*	8.3	2.9	-1.7	.
CCn1c(=O)c([N+](=O)[O-])c(Cl)c2ccccc21	-4.93*	i	0.28	-1.0	36.4	.	.	0.0459*
Cc1cc2c3ccccc3ncn2n1	.	i	2.02	-13.6	.	.	.	.
N#Cc1cc(Sc2ccccn2)c(Sc2ccccn2)cc1C#N	.	i	1.13	57.9*	-25.0	-11.5	-9.3	.
N#CCC(=O)Nc1ccc(C(F)(F)F)cc1N1CCOCC1	0.594	i	-0.05	2.1	.	.	.	.
CCC(=O)NC(c1cccs1)c1cc([N+](=O)[O-])c2cccnc2c1O (stereo not given)	-0.926	i	1.03	52.1*	.	-23.4	6.3	.
O=c1c2ccccc2sn1-c1ccccc1	-1.67	i	0.03	80.5*	6.9	-16.5	83.9*	.
CCSc1nnc2nc(C)cc(C)n12	1.91*	i	0.21	0.9	45.7	.	.	0.0797
CCCCN(CCCC)C(=O)CSc1nnc2n(C)c(=O)c3c4c(sc3n12)CCCC4	-3.62*	i	.	-7.4	24.0	.	.	0.049*
CN(C)C(=O)/C(=C\c1ccc(-c2cccc([N+](=O)[O-])c2)o1)NC(=O)c1ccccc1	0.0444	i	0	-13.2	11.1	.	.	.
CC1=C(C(=O)OC2CCCCC2)C(c2ccc(C)o2)C2=C(CCCC2=O)N1 (stereo not given)	-0.683	i	1.92	-3.6	.	.	.	.
Cc1ccc(S(=O)(=O)NNC(=S)NC(=O)c2ccc([N+](=O)[O-])cc2)cc1	-0.0892	i	-0.1	77.8*	-25.9	-26.1	10.1	.
SMILES	ROMK mod	HSV augment	Insulin prom up	Tb hexokinase	Insulin prom inh	G6PDH ctr	TbHK1 confirm	ROMK retest
CCOC(=O)CC1C(=O)NCCN1S(=O)(=O)c1ccc(C)cc1 (stereo not given)	0.847	i	2.25	-3.5	.	.	.	.
O=C(/C=C/c1cccs1)c1ccc(N2CCOCC2)cc1	2.5*	i	0.1	-10.1	.	.	.	0.0758
COc1cc(C2C(C#N)=C(N)Oc3cc(N(C)C)ccc32)cc2c1OCO2 (stereo not given)	.	.	-0.36	59.1*	-127.3	-7.4	-12.7	0.0576*
O=C(CCc1nnc(Cc2c[nH]c3ccccc23)o1)NC(C1CC1)C1CC1	-0.299	i	-0.1	-2.1	-8.7	.	.	.
Clc1ccc(-c2nnc(NC3=NCCCCC3)o2)cc1	.	i	-0.17	50.0*	-18.2	-3.2	1.7	.
CCCc1nc(C(C)(C)O)c(C(=O)O)n1Cc1ccc(-c2ccccc2-c2nn[nH]n2)cc1	.	i	-0.1	.	.	.	.	.
Cc1ccccc1C(=O)NNC(=S)Nc1cccc(C(F)(F)F)c1	.	i	-0.06	13.0	10.8	.	.	0.0643*
Cc1cccnc1NC(=O)C(C)N1C(=O)c2ccccc2C1=O (stereo not given)	-0.694	i	.	-8.9	.	.	.	.
COc1cc(C)ccc1OCCOCCOc1ccc([N+](=O)[O-])cc1	-1.7*	i	0.43	-10.9	-20.6	.	.	0.0711
Cc1ccc2c(c1)C(=O)c1ccccc1CS2=O (stereo not given)	0.081	i	0.51	1.3	-66.7	.	.	.
COC(=O)C1=C(NC(=O)c2ccc(C)c(C)c2)CCS1	.	i	-0.06	57.4*	45.5	1.4	-1.1	.
O=C(O)C1CCCCC1C(=O)NCCCN1CCOCC1 (stereo not given)	.	i	0.1	51.0*	36.4	-7.1	-3.1	.
CCOC(=O)N1CCN(c2ccc(S(=O)(=O)N(Cc3ccccc3)Cc3ccccc3)cn2)CC1	.	i	-1.1	57.6*	-27.3	-45.7	7.0	0.0753
CCNC(=O)c1c(O)c2ccccc2[nH]c1=O	2.56*	i	0.35	-1.6	14.8	.	.	0.0891
O=c1c2ccccc2[nH]c(=S)n1C1CCCCC1	.	i	1.28	6.1	55.6	.	.	.
O=C(C1CCN(S(=O)(=O)c2cccc3nsnc23)CC1)N1CCc2ccccc2C1	.	.	-0.26	53.6*	50.0	-30.3	-19.2	.
Fc1ccccc1-c1csc(=Nc2cccnc2)n1CCCn1ccnc1	.	i	-0.33	-3.4	-19.4	.	.	.
Cc1ccccc1-n1sc2cc(F)ccc2c1=O	-4.71*	i	1.6	55.4*	-123.5	-2.1	78.6*	0.0567*
COCC(C)NS(=O)(=O)c1ccc(NC(=O)c2ccccn2)cc1 (stereo not given)	.	i	-0.03	-2.3	.	.	.	.
C=CCNC(=O)CC(C)C(CCCCC)C(=O)O (stereo not given)	.	i	0.68	50.3*	-18.2	-9.0	2.8	.
COc1ccc2nc(-c3ccccc3)[nH]c2c1	-0.156	i	0.4	-8.8	-309.5	.	.	.
FC(F)(F)c1nnc(Nc2ccc(Cl)cc2)s1	-1.19	i	-0.9	-9.5	.	.	.	.
Cc1ccccc1OCc1n(CC(=O)OC2CC(C)CCC2C(C)C)c2ccccc2[n+]1C (stereo not given)	.	i	-5.14	75.6*!	-28.6	38.8	29.8	0.0417*
